PubChem BioAssay AID1159580 (chemical genetic matrix, 2015)
The whole screen tested about 5,500 compounds, of which about 2,000 (36%) were called active. Another 18% or so got no clear call; they are omitted. Rule as the data show it: active = normalized growth mostly below about 0.91 (no sharp cut-off); inconclusive = no clear call, values can overlap the other calls; inactive = mostly above about 0.92. The list shows a part of the results.

Assay: chemical genetic growth profiling, strain panel (AID 1159580);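 also: tested at 20 µM; growth read once vehicle control cultures reached saturation at 30 °C; 1 = growth at the plate median or of vehicle wells; lower values mean less growth of the strain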
Conditions: growth OD

Measured: normalized growth

CC(=O)OCC1=C(C(=O)O)N2C(=O)[C@@H](NC(=O)CCCC(N)C(=O)O)C2SC1 (some centres not stated)
inactive: S. cerevisiae deletion strains, locus YJR075W, strain HOC1, stronger effect = lower value 1.05 | S. cerevisiae deletion strains, locus YKL009W, strain mrt4, stronger effect = lower value 0.996 | S. cerevisiae deletion strains, locus YKL068W, stronger effect = lower value 1 | S. cerevisiae deletion strains, locus YKL085W, strain MDH1 (second series), stronger effect = lower value 0.995 | S. cerevisiae deletion strains, locus YKL085W, strain MDH1, stronger effect = lower value 0.995 | S. cerevisiae deletion strains, locus YKL160W, strain elf1, stronger effect = lower value 0.998 | S. cerevisiae deletion strains, locus YKL190W, strain CNB1, stronger effect = lower value 1.01 | S. cerevisiae deletion strains, locus YKR001C, strain vps1, stronger effect = lower value 1.03 | S. cerevisiae deletion strains, locus YKR026C, strain gcn3, stronger effect = lower value 0.969 | S. cerevisiae deletion strains, locus YKR091W, strain srl3, stronger effect = lower value 0.999 | S. cerevisiae deletion strains, locus YLL001W, strain dnm1, stronger effect = lower value 0.973 | S. cerevisiae deletion strains, locus YLL026W, stronger effect = lower value 0.996 | S. cerevisiae deletion strains, locus YLL041C, strain sdh2, stronger effect = lower value 0.993 | S. cerevisiae deletion strains, locus YLR027C, strain aat2, stronger effect = lower value 0.998 | S. cerevisiae deletion strains, locus YLR039C, strain RIC1, stronger effect = lower value 1.02 | S. cerevisiae deletion strains, locus YLR058C, strain SHM2, stronger effect = lower value 1.02 | S. cerevisiae deletion strains, locus YLR102C, strain apc9, stronger effect = lower value 0.997 | S. cerevisiae deletion strains, locus YLR113W, strain HOG1, stronger effect = lower value 1.01 | S. cerevisiae deletion strains, locus YLR221C, strain rsa3, stronger effect = lower value 0.994 | S. cerevisiae deletion strains, locus YLR258W, strain gsy2, stronger effect = lower value 1.02 | S. cerevisiae deletion strains, locus YLR262C, strain YPT6 (second series), stronger effect = lower value 0.978 | S. cerevisiae deletion strains, locus YLR262C, strain YPT6, stronger effect = lower value 1.02 | S. cerevisiae deletion strains, locus YLR268W, strain sec22, stronger effect = lower value 1.01 | S. cerevisiae deletion strains, locus YLR320W, strain mms22, stronger effect = lower value 1.01 | S. cerevisiae deletion strains, locus YLR330W, strain CHS5, stronger effect = lower value 1.01 | S. cerevisiae deletion strains, locus YLR342W, strain FKS1 (second series), stronger effect = lower value 1.04 | S. cerevisiae deletion strains, locus YLR342W, strain FKS1, stronger effect = lower value 1.01 | S. cerevisiae deletion strains, locus YLR357W, strain rsc2, stronger effect = lower value 0.99 | S. cerevisiae deletion strains, locus YLR370C, strain arc18, stronger effect = lower value 1.01 | S. cerevisiae deletion strains, locus YLR371W, strain rom2, stronger effect = lower value 1.01 | S. cerevisiae deletion strains, locus YLR384C, strain iki3, stronger effect = lower value 0.994 | S. cerevisiae deletion strains, locus YLR418C, strain cdc73, stronger effect = lower value 1 | S. cerevisiae deletion strains, locus YML016C, strain PPZ1, stronger effect = lower value 1.01 | S. cerevisiae deletion strains, locus YML032C, strain rad52, stronger effect = lower value 1.02 | S. cerevisiae deletion strains, locus YML120C, strain ndi1, stronger effect = lower value 0.996 | S. cerevisiae deletion strains, locus YML124C, strain tub3, stronger effect = lower value 1 | S. cerevisiae deletion strains, locus YMR058W, strain fet3, stronger effect = lower value 0.994 | S. cerevisiae deletion strains, locus YMR078C, strain ctf18, stronger effect = lower value 1 | S. cerevisiae deletion strains, locus YMR125W, strain sto1, stronger effect = lower value 0.996 | S. cerevisiae deletion strains, locus YMR129W, stronger effect = lower value 0.988 | S. cerevisiae deletion strains, locus YMR205C, strain PFK2, stronger effect = lower value 1.02 | S. cerevisiae deletion strains, locus YMR223W, strain ubp8, stronger effect = lower value 1.04 | S. cerevisiae deletion strains, locus YMR231W, strain pep5, stronger effect = lower value 0.988 | S. cerevisiae deletion strains, locus YMR263W, strain SAP30, stronger effect = lower value 1.04 | S. cerevisiae deletion strains, locus YMR307W, strain GAS1, stronger effect = lower value 0.987 | S. cerevisiae deletion strains, locus YNL067W, strain RPL9B, stronger effect = lower value 1.01 | S. cerevisiae deletion strains, locus YNL071W, strain lat1, stronger effect = lower value 1.01 | S. cerevisiae deletion strains, locus YNL128W, strain TEP1, stronger effect = lower value 1.01 | S. cerevisiae deletion strains, locus YNL153C, strain GIM3, stronger effect = lower value 1.03 | S. cerevisiae deletion strains, locus YNL183C, strain NPR1, stronger effect = lower value 0.946 | S. cerevisiae deletion strains, locus YNL209W, strain ssb2, stronger effect = lower value 0.998 | S. cerevisiae deletion strains, locus YNL233W, strain BNI4, stronger effect = lower value 1.02 | S. cerevisiae deletion strains, locus YNL248C, strain rpa49, stronger effect = lower value 0.996 | S. cerevisiae deletion strains, locus YNL250W, strain rad50, stronger effect = lower value 1 | S. cerevisiae deletion strains, locus YNL271C, strain bni1, stronger effect = lower value 0.998 | S. cerevisiae deletion strains, locus YNL298W, strain CLA4, stronger effect = lower value 1.02 | S. cerevisiae deletion strains, locus YNL307C, strain MCK1, stronger effect = lower value 1.01 | S. cerevisiae deletion strains, locus YNL322C, strain KRE1 (second series), stronger effect = lower value 0.99 | S. cerevisiae deletion strains, locus YNL322C, strain KRE1, stronger effect = lower value 1.01 | S. cerevisiae deletion strains, locus YNR049C, strain mso1, stronger effect = lower value 0.996 | S. cerevisiae deletion strains, locus YNR052C, strain pop2, stronger effect = lower value 1.02 | S. cerevisiae deletion strains, locus YOL006C, strain TOP1, stronger effect = lower value 1 | S. cerevisiae deletion strains, locus YOL012C, strain htz1 0.841 | S. cerevisiae deletion strains, locus YOL147C, strain pex11, stronger effect = lower value 0.997 | S. cerevisiae deletion strains, locus YOR001W, strain rrp6, stronger effect = lower value 0.998 | S. cerevisiae deletion strains, locus YOR061W, strain CKA2, stronger effect = lower value 1.01 | S. cerevisiae deletion strains, locus YOR069W, strain VPS5, stronger effect = lower value 1 | S. cerevisiae deletion strains, locus YOR070C, strain gyp1, stronger effect = lower value 0.995 | S. cerevisiae deletion strains, locus YOR080W, strain dia2, stronger effect = lower value 1 | S. cerevisiae deletion strains, locus YOR083W, strain WHI5, stronger effect = lower value 0.993 | S. cerevisiae deletion strains, locus YOR106W, strain vam3, stronger effect = lower value 0.999 | S. cerevisiae deletion strains, locus YOR136W, strain idh2, stronger effect = lower value 1 | S. cerevisiae deletion strains, locus YOR144C, strain elg1, stronger effect = lower value 0.99 | S. cerevisiae deletion strains, locus YOR184W, strain ser1, stronger effect = lower value 1.02 | S. cerevisiae deletion strains, locus YOR231W, strain MKK1, stronger effect = lower value 1 | S. cerevisiae deletion strains, locus YOR265W, strain rbl2, stronger effect = lower value 0.993 | S. cerevisiae deletion strains, locus YOR270C, strain vph1, stronger effect = lower value 1.08 | S. cerevisiae deletion strains, locus YOR290C, strain snf2, stronger effect = lower value 0.973 | S. cerevisiae deletion strains, locus YOR316C, strain cot1, stronger effect = lower value 0.994 | S. cerevisiae deletion strains, locus YPL051W, strain arl3, stronger effect = lower value 0.99 | S. cerevisiae deletion strains, locus YPL055C, strain LGE1, stronger effect = lower value 1.03 | S. cerevisiae deletion strains, locus YPL078C, strain atp4, stronger effect = lower value 0.994 | S. cerevisiae deletion strains, locus YPL106C, strain sse1, stronger effect = lower value 0.981 | S. cerevisiae deletion strains, locus YPL240C, strain hsp82, stronger effect = lower value 1.01 | S. cerevisiae deletion strains, locus YPL241C, strain CIN2, stronger effect = lower value 1.01 | S. cerevisiae deletion strains, locus YPL256C, strain CLN2, stronger effect = lower value 0.967 | S. cerevisiae deletion strains, locus YPR119W, strain clb2, stronger effect = lower value 1 | S. cerevisiae deletion strains, locus YPR141C, strain kar3, stronger effect = lower value 1 | S. cerevisiae deletion strains, locus YPR163C, strain tif3, stronger effect = lower value 1 | S. cerevisiae deletion strains, locus YPR167C, strain met16, stronger effect = lower value 1 | S. cerevisiae deletion strains, strain wtn01, stronger effect = lower value 1 | S. cerevisiae strains, strain wild type, stronger effect = lower value 1.02
